# Results filed as inconclusive are left out. The source made the active and inactive calls.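 Rule for the calls: active = raised CDH13 expression over DMSO controls, judged by fold change in triplicate runs, no set cutoff; inconclusive = doubtful CDH13 rise, criteria not stated; inactive = no rise, falls in expression ignored.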
# Assay: CDH13 Derepression/Induction Secondary Assay for qHTS Assay for Epigenetic Modulators
# Conditions: H358 cells, CDH13 mRNA qPCR, 72 h; active compounds read high
# Text: NIH Molecular Libraries Screening Centers Network [MLSCN] NIH Chemical Genomics Center [NCGC] MLSCN Grant: 1 X01 MH079860-01 Assay Provider: Elisabeth D. Martinez, University of Texas SW Medical Center NCGC Assay Overview: This secondary assay characterizes selected actives identified in the qHTS of the Locus Derepression (LDR) assay (PubChem AID 597). The LDR assay detects the derepression of a GFP reporter that is stably integrated in a region of the genome of murine c127i mammary cells that is presumably silenced. Compounds that cause derepression of the locus to express GFP are identified by enumerating GFP positive cells using a laser-scanning microplate cytometer. Selected LDR actives were assayed for the induction of CDH13 gene expression, a gene silenced by methylation of its promoter. Treatment of cells with DNA methyltransferase inhibitors, like 5-azadeoxycytidine, or with HDAC inhibitors, like trichostatin A, induce CDH13 gene expression. Compounds active in this assay may modulate components involved in DNA methylation, histone acetylation or gene transcription.
# NCGC Assay Protocol Summary Exponentially growing H358 non-small cell lung cancer cells were treated daily with fresh media containing the indicated concentrations of compounds for 72 hr. Cellular RNA was extracted, quantified, DNAse treated and reverse transcribed. The resulting cDNA was amplified in TaqMan real time quantitative PCR assays (Applied Biosystems) containing validated primers specific for CDH13 (Hs00169908.m1). Reactions were performed on an ABI Prism 7900HT, with an initial 2 min preincubation at 50 C, followed by 10 min at 95 C and then 40 cycles of 95 C for 15 seconds and 60 C for 1 min. GAPDH and 18S ribosomal RNA were used as references. Gene expression was measured by fold-induction over control DMSO-treated samples (36-37 average cycle time). Increases corresponded to at least 2-3 cycle time differences over DMSO controls, which were in the measurable range. Decreases in expression were considered insignificant as measurement of the DMSO samples were at the low limit of detection. Reactions were run in triplicate and error bars represent standard deviations. For further details, see R.L. Johnson, W. Huang, A. Jadhav, C.P. Austin, J. Inglese, E.D. Martinez, A Quantitative High-Throughput Screen Identifies Potential Epigenetic Modulators of Gene Expression, Analytical Biochemistry (2007), doi: 10.1016/j.ab.2007.12.028
row,Structure (SMILES),fold change
1,O=C(CSc1cccc2cccnc12)NCc1ccccc1,2 (inactive)
2,O=Nc1ccc(O)c2ncccc12,85 (active)
3,Nc1ncn([C@H]2C[C@H](O)[C@@H](CO)O2)c(=O)n1,9 (active)
4,CC(C)C(=O)NC(c1ccco1)c1ccc2cccnc2c1O (stereo not given),12 (active)
5,CC(/C=C/C(=O)NO)=C\[C@@H](C)C(=O)c1ccc(N(C)C)cc1,256 (active)
6,CCN1CSC(=S)N(CC)C1,1 (inactive)
7,CN1CCN(Cc2cc(Cl)c3cccnc3c2O)CC1,10 (active)
8,CN(C)C(=O)CSc1cccc2cccnc12,1 (inactive)
9,O=C(CSc1cccc2cccnc12)N1CCCC1,1 (inactive)
10,CC(C)C(=O)NC(c1ccco1)c1cc([N+](=O)[O-])c2cccnc2c1O (stereo not given),9 (active)

# Source: PubChem BioAssay AID1042 (National Center for Advancing Translational Sciences (NCATS), 2008)
